MsrA inhibitor: inhibitors of bovine MsrA | purified bovine MsrA, absorbance read-out | inhibition, % at 15.5 µM | actives 0.75% (n = 360,000) | AID 651718; in the data active = inhibition above about 4.5%;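 also: 0% = vehicle wells with enzyme and 100% = reference inhibitor wells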
NadD block: inhibitors of Staphylococcus aureus NadD; actives 0.78% (n = 360,000); inhibition, % at 20 µM; purified NadD enzyme, colorimetric absorbance read-out; AID 602399; in the data active = inhibition above about 26%
rCAG binder: r(CAG) repeat RNA binding. TO-PRO-1 dye displacement fluorescence. inhibition, % at 3 µM. actives 1.3% (n = 370,000);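 active = inhibition above the plate cutoff, the mean of all test compounds on that plate plus 3 SD, cut at about 35% in these data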;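 also: 0% = DMSO alone and 100% = 100 µM mitoxantrone as full dye displacement; higher means more dye released from RNA so lower well fluorescence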
MsrA act: activates bovine MsrA enzyme | purified bovine MsrA, absorbance read-out | activation, % at 10.6 µM | actives 0.3% (n = 360,000); in the data active = activation above about 7.5%;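 also: 0% = vehicle and 100% = reference activator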
rCAG bind conf: r(CAG) RNA repeat binding, confirmation. shares compounds with rCAG binder. TO-PRO-1 dye displacement fluorescence. inhibition, % at 3 µM. actives 70% (n = 4,300). AID 652065;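 active = inhibition above a per-plate cutoff, the mean inhibition of sample wells plus 3 SD, cut at about 35% in these data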;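 also: loss of TO-PRO-1 fluorescence as compound displaces dye from 1x1 AA loop RNA; 0% = DMSO only wells and 100% = 100 µM mitoxantrone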
dCAG dye counter: disrupts DNA CAG TO-PRO-1 complex, flagging rCAG hits. shares compounds with rCAG binder. d(CAG) DNA oligo TO-PRO-1 dye displacement, fluorescence. inhibition, % at 3 µM. actives 94% (n = 4,300). AID 652068;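 active = inhibition above its plate's cutoff, the mean test-well inhibition plus 3 SD, cut at about 4.8% in these data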;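 also: 0% = DNA dye mix with DMSO and 100% = 100 µM mitoxantrone; hits displace the dye from DNA and so lower well fluorescence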
Active calls of the source: *; . = not tested or not shown; ! = repeats disagree. Rows were chosen to be rich in hits. Some 2.7% of all compounds tested hit in one or more screens of this group.

SMILES | MsrA inhibitor | NadD block | rCAG binder | MsrA act | rCAG bind conf | dCAG dye counter
Cc1noc(NS(=O)(=O)c2ccc(NC(=O)CSc3nnc4c(n3)[nH]c3ccccc34)cc2)c1C | 2 | 13 | 65* | -7 | 67* | 32*
O=S(=O)(Nc1ccc(S(=O)(=O)Nc2ncccn2)cc1)c1ccc(Cl)cc1 | -1 | 1 | 2 | -4 | . | .
O=C1C(SCCO)=C(SCCO)C(=O)c2ccccc21 | 1 | 5 | 5 | 0 | . | .
COc1cc(/C=C(\C#N)C(=O)Nc2cccc(C(=O)O)c2)ccc1OCc1ccc(Cl)cc1 | 1 | 21 | 4 | -3 | . | .
O=C(C=Cc1ccco1)c1ccc2ccccc2c1 | 1 | 19 | 38* | -6 | 16 | 10*
CCCNC(=O)CCn1c(=S)oc2ccccc21 | 2 | -4 | -5 | -3 | . | .
CCN=c1scc(-c2cccs2)n1/N=C/c1cc(OC)ccc1O | 1 | 2 | 4 | -3 | . | .
Cc1[nH]n(C(N)=S)c(=O)c1N=Nc1cccc([N+](=O)[O-])c1C | . | -4 | . | 4 | . | .
O[C@@H]1[C@@H](O)[C@H](n2c3ccc(Cl)cc3c3ccc4c5cc(Cl)ccc5[nH]c4c32)OC[C@H]1O | . | . | 51* | . | 43* | 27*
CC(=O)Nc1cccc(C(=O)OCC(=O)NCc2ccc(F)cc2)c1 | 0 | -2 | 0 | -2 | . | .
Cc1ccc(S(=O)(=O)N2[C@@H](c3ccc(Cl)cc3)C(C(=O)O)=CC[C@H]2c2cccs2)cc1 | -1 | 1 | 67* | -1 | 54* | 17*
CCOC(=O)C1=C(O)/C(=C/c2ccc(OCC(=O)O)c(OCC)c2)SC1=Nc1ccc(C)cc1 | 4 | 10 | 45* | -4 | 68* | 25*
COc1ccc(C(=O)NNC2=NCCCCC2)cc1 | -1 | -8 | -5 | -2 | . | .
CS(=O)(=O)N1CCC(C(=O)N2CCN(c3ccc(F)cc3)CC2)CC1 | 0 | -3 | -2 | -2 | . | .
O=c1[nH][nH]c2c1[C@H](c1ccc(F)cc1)O[C@H](CCc1ccccc1)C2 | 1 | 1 | 17 | -8 | . | .
O=C(Nc1ccc(O)cc1C(=O)O)c1ccc2c(c1)C(=O)N(Cc1ccco1)C2=O | 1 | -1 | 73* | -2 | 86* | 50*
CCN(c1ccccc1)S(=O)(=O)c1cc(NC(=O)CSc2n[nH]c(=O)[nH]c2=O)ccc1Cl | 0 | 5 | 48* | -2 | 32 | 15*
Cc1ccc2c(c1)C1CS(=O)(=O)N(CCc3ccccc3)C(=O)N1C2 (stereo unspecified) | . | . | 8 | . | . | .
CC(C)(C)c1ccc(/C=C2\Oc3cc(O)ccc3C2=O)cc1 | 1 | -7 | 58* | -3 | 50* | 16*
CC(=O)C1=C(O)C(=Cc2ccccc2)OC1=O | 3 | -3 | 36* | -3 | 19 | 6.6*
CCn1nccc1C(=O)Nc1ccc(C)c(C)c1 | . | -4 | . | -2 | . | .
N#Cc1c(-c2cccs2)nc(SCc2ccc(Cl)cc2)[nH]c1=O | 2 | 16 | 87* | -3 | 88* | 68*
COc1ccc(-c2nnc(NC(=O)c3ccc(S(=O)(=O)N4COCC4(C)C)cc3)o2)cc1 | 2 | 21 | 46* | -2 | 54* | 15*
COc1ccccc1/C=C/C=N/Nc1cccc(C(=O)O)c1 | 4 | -6 | 36* | -3 | 37* | 9.3*
O=c1[nH]c2cc(S(=O)(=O)CCO)ccc2o1 | 0 | -4 | 36* | -3 | 2 | 1
SMILES | MsrA inhibitor | NadD block | rCAG binder | MsrA act | rCAG bind conf | dCAG dye counter
COc1cccc(C(=O)/C=C/Nc2ccc(S(=O)(=O)Nc3onc(C)c3C)cc2)c1 | 1 | -2 | 13 | -3 | . | .
Cc1ccc(S(=O)(=O)N(CC(=O)Nc2ccccc2C(=O)O)c2ccc(Cl)cc2)cc1 | -2 | 6 | 62* | -2 | 58* | 18*
O=C(O)c1ccccc1NS(=O)(=O)c1ccc(NN=Cc2ccc(F)cc2)c([N+](=O)[O-])c1 | . | 12 | . | -5 | . | .
N#Cc1c(NC(=O)/C=C/c2ccco2)sc2c1CCCC2 | 1 | 10 | 38* | 0 | 26 | 14*
CCCCCCOc1ccc(/C=N/NC(=O)C2CC2)cc1 | -1 | -2 | -2 | -3 | . | .
CCOC(=O)Cn1cnc2scc(-c3ccc(C)cc3)c2c1=O | 0 | -4 | -2 | -4 | . | .
CCOC(=O)C1CCCN(C(=O)c2cc(-c3ccco3)nc3ccccc23)C1 (stereo unspecified) | 1 | 23 | 39* | -2 | 32 | 15*
COCCNC(=O)c1ccccc1NC(=O)CCSc1ccccc1 | 0 | -1 | -4 | -8 | . | .
Cn1c(COc2ccccc2)nnc1SCC(=O)Nc1ccc(S(=O)(=O)Nc2nccs2)cc1 | . | . | 49* | . | 47* | 18*
CSCC[C@@H](Nc1nc(-c2ccccc2)nc2c1oc1ccccc12)C(=O)O | -1 | 7 | 69* | -1 | 71* | 25*
O=C1CC(=O)N(C2CCCCC2)C(=O)N1c1ccccc1S(=O)(=O)Oc1ccccc1 | 1 | -1 | 59* | -7 | 26 | 8.0*
CC(=O)c1ccccc1Oc1cc(NN2CCCCC2)c([N+](=O)[O-])cc1[N+](=O)[O-] | 2 | -2 | 13 | -2 | . | .
CCN(c1ccccc1)S(=O)(=O)c1ccc(C(=O)Nc2nnc(-c3ccco3)o2)cc1 | 1 | 23 | 57* | -15 | 45* | 15*
COC(=O)C1CN(C2CC2)CCS(=O)(=O)N1Cc1cn(Cc2ccc(C)cc2)nn1 (stereo unspecified) | . | . | 3 | . | . | .
CCCCNC(=S)NNC(=O)c1cc(-c2cccnc2)nc2ccccc12 | 2 | 11 | 43* | -1 | 32 | 7.7*
O=C(O)c1cccc(S(=O)(=O)Nc2ccc(Oc3ccccc3)cc2)c1 | 0 | -2 | 24 | -2 | . | .
Cc1ccc(S(=O)(=O)NCc2ccccc2)cc1C(=O)NC(C)c1ccc(S(N)(=O)=O)cc1 (stereo unspecified) | 0 | -4 | 2 | -4 | . | .
Cn1ncc([N+](=O)[O-])c1C(=O)N1CCCCCC1 | 1 | 2 | -6 | -1 | . | .
COc1cc(C)c(C(=O)Oc2cc(C)c(C(=O)O)c(O)c2C)c(OC)c1C | -1 | -1 | 52* | -3 | 55* | 17*
CNc1nc(-c2ccc([N+](=O)[O-])cc2)cs1 | 1 | -4 | 3 | -3 | . | .
